ELG1 repair inh – qHTS screen for small molecules that inhibit ELG1-dependent DNA repair in human embryonic kidney (HEK293T) cells expressing luciferase-tagged ELG1. AID 504467, 2011. HEK293T ELG1-luciferase reporter, luminescence, 16 h; DNA damage induced by 5-fluorouridine. Potency, µM (series often up to 46.1 µM), for the others: at the top dose activity change, negative = inhibition, actives largely listed as inhibitors. 2.3% of 330,000 active; further: on the % scale 0 is the no-effect control and ±100 the full control effect; nearly all actives have a fitted effect of over 55% in size
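Cells (2,000 per well) received 5-fluorouridine plus test compound or DMSO and were incubated 16 hr at 37 °C, 5% CO2. Luciferase activity was read by luminescence 30 min after ONE-Glo addition; signal suppression marked inhibition of damage-induced ELG1 function.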
ELG1 genotoxic – qHTS screen for small molecules that induce genotoxicity in human embryonic kidney (HEK293T) cells expressing luciferase-tagged ELG1 | HEK293T ELG1-luciferase reporter, luminescence, 16 h | Potency, µM (doses to about 46 µM), inactives show top-dose activity change, positive = activation, usual class: activators | 1.3% of 330,000 active; further: % of control where 0% means no effect; nearly all actives have a fitted effect of over 60% in size
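HEK293T cells expressing luciferase-tagged ELG1 were treated with compound or DMSO for 16 hr at 37°C. Luciferase activity was then read after 30 min with ONE-Glo at room temperature; rising signal flags genetic stress.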
NPC1 prom act – qHTS Assay for NPC1 Promoter Activators; Huh7 NPC1 promoter luciferase reporter, 24 h; 2.4% of 320,000 active; Potency, µM (top dose mostly 9.22 µM), for the others: at the highest dose activation, actives largely listed as activators; AID 485313, 2010; further: % of control where 0% means no effect; nearly all actives have a fitted effect of over 60% in size
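Readout is luciferase luminescence, reflecting NPC1 promoter activation in stably transfected Huh7 cells after 24 h compound exposure at 37 °C in reduced-serum medium with 10% FBS.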
FLuc counter – qHTS profiling assay for firefly luciferase inhibitor/activator using purifed enzyme and Km concentrations of substrates (counterscreen for miR-21 project); Luciferin 4-monooxygenase (Photinus pyralis), P08659; purified FLuc, Km substrates, luminescence inhibition; Potency, µM (top dose mostly 57.5 µM), inactives show at the top dose activity change, negative = inhibition, most hits filed as inhibitors; 6.9% of 360,000 active; AID 588342, 2011;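 further: plate controls were vehicle for no effect and reference inhibitor for full effect; nearly all actives have a fitted effect of over 55% in size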
Target sequence (P08659 whole entry, looked up): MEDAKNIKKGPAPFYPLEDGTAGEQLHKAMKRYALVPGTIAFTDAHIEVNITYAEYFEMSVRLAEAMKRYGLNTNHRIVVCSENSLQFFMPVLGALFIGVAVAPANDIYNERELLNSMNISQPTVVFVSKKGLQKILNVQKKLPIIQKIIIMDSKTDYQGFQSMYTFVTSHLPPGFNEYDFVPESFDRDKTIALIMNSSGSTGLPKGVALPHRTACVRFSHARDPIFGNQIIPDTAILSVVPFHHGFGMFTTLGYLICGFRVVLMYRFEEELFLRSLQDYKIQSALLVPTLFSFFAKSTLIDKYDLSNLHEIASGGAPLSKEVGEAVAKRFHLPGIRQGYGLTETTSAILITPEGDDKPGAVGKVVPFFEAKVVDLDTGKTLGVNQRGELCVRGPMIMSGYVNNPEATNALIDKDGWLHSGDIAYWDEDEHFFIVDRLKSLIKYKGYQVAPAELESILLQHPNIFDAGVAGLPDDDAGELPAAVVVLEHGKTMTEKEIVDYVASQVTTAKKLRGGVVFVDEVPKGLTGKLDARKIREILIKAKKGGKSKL
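Purified P. pyralis luciferase (10nM final) with 10uM D-luciferin and 10uM ATP (Km levels) in 50mM Tris acetate pH 7.5, 10mM Mg acetate, 0.01% Tween-20, 0.05% BSA; qHTS 6-point titration, ~60 µM downward; luminescence read.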
Rab9 promoter act – qHTS Assay for Rab9 Promoter Activators | Huh7 Rab9 promoter-luciferase reporter, luminescence, 24 h | Potency, µM (titrated, usually from 9.22 µM), for the others: at the top dose activation, negative = inhibition, hits mostly activators | 2.8% of 320,000 active; further: % of control where 0% means no effect; nearly all actives have a fitted effect of over 60% in size
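Luminescence read-out: Huh7 cells stably expressing Rab9-luciferase, treated 24 h with compound at 37 °C, then lysed with luciferase reagent for 10 min at ambient before reading.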
SMN2 splice enh – qHTS Assay for Enhancers of SMN2 Splice Variant Expression; HEK293 SMN2-luciferase splicing reporter, luminescence, 30-36 h; Potency, µM (doses to about 46.1 µM), without a hit: at the top dose activity change, positive = activation, usual class: activators; 2.8% of 210,000 active; further: % of control where 0% means no effect; nearly all actives have a fitted effect of over 55% in size
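HEK293 cells carry an SMN2 minigene-luciferase reporter in which exon 7 inclusion puts luciferase in frame. Cells were seeded at 2000 cells/well, attached for 10-12 hours, then exposed to compounds for 30-36 hours at 37C before ONE-Glo luminescence.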
* = called active by the depositor; u = inconclusive; x = no result given. A selection: hits, their analogues and other compounds. The true share with any hit is near 9.2%. The call rests on the fitted dose curve; in most records, active means well fitted curve in the direction sought with a large enough effect; inconclusive means small, poorly fitted or top-dose-only effect, or another doubt; inactive means no such curve, though single readings can be large; an effect the other way counts as inactive or inconclusive. Potency means the concentration at half of the fitted maximal effect.

SMILES | ELG1 repair inh | ELG1 genotoxic | NPC1 prom act | FLuc counter | Rab9 promoter act | SMN2 splice enh
COc1ccc(-c2nc(SCC(=O)Nc3ccccc3)c(-c3ccc(F)cc3)[nH]2)cc1OC | x | x | x | u | x | -10%
CC(=O)n1nc(-c2ccc(C)cc2)nc1NCc1ccco1 | u | u | 2.5µM* | 1% | 3.5µM* | u
Cc1cccc(N(C)c2nc3ccc(C)cc3n3cnnc23)c1 | x | x | x | u | x | 5%
CCOc1ccc(CN2CCN(CC3CC3)CC2CCO)cc1 (stereo not given) | 0% | 0% | -5% | -2% | -2% | x
Cc1ccc(NC(=O)c2cc(-c3ccco3)nc3ccccc23)cc1S(=O)(=O)N1CCOCC1 | u | -11% | -11% | u | -4% | 4%
COc1ccc(C2CC(c3ccc(C)o3)=NN2C(C)=O)cc1 (stereo not given) | u | u | u | u | u | 13µM*
Cc1cc(C(=O)Nc2cccc(NC(=O)c3ccco3)c2)ccc1[N+](=O)[O-] | u | -10% | -3% | 19µM* | 0% | x
NC(=O)CCCSc1nc2ccccc2[nH]1 | 4% | -1% | 1% | -4% | 0% | -1%
CC(=O)c1c(C)[nH]c(C(=O)NCCc2ccc(Cl)cc2)c1C | -1% | -2% | 8% | -19% | 14% | 4%
COc1cccc(/C=C/C(=O)OCC(=O)c2ccc(C)c(C)c2)c1OC | 7% | 0% | 1% | u | -3% | x
CCN(CC)S(=O)(=O)c1ccc(Nc2ccc(-c3ccc4c(c3)OCCO4)nn2)cc1 | u | 8% | -6% | 11µM* | 18% | -14%
CCOC(=O)c1c(S(=O)(=O)N2CCCC(C(=O)Nc3cccc(C#N)c3)C2)c(C)n(C)c1C (stereo not given) | x | x | x | -10% | x | x
COc1ccc(N(CC(=O)Nc2cccc(N(C)S(C)(=O)=O)c2)S(=O)(=O)c2ccc(C)cc2)cc1 | u | -5% | -1% | 0% | -3% | x
CCOc1ccc(/C=C/C(=O)Nc2cccc(C(C)=O)c2)cc1 | u | 7% | u | 1.2µM* | u | u
O=C(c1cc(-c2cccs2)nc2ccccc12)N1CCN(c2ccccc2O)CC1 | u | -10% | 5% | 21µM* | 18% | -66%
CCc1cc2c(=O)c(-c3cscn3)coc2cc1OC | u | u | 3.5µM* | 1.7µM* | 2µM* | 13µM*
COc1ccc(/C=C2/C(=O)ON=C2c2ccccc2)cc1OC | u | 15% | -6% | 11µM* | -8% | 7%
C/C(=N\NC(=O)c1c(Br)cnn1C)c1ccc(NC(=O)c2ccc(F)cc2)cc1 | u | 16µM* | 12% | 4% | 2% | u
CCOc1ccc2nc(NS(=O)(=O)c3ccc(NC(C)=O)cc3)sc2c1 | 0% | u | 2% | 3% | 11% | 14%
CCOc1ccc(CCNC(=O)c2c3c(nc4ccccc24)C(=O)N(C2CCCCC2)C3)cc1 | x | x | x | -17% | x | x
O=C(Nc1cccc(S(=O)(=O)N2CCCCCC2)c1)c1ccc(Cl)nc1 | 21µM* | -10% | x | x | x | x
CN(C)c1ccc(C(C(=O)NCc2ccccc2)N(Cc2ccco2)C(=O)c2snc(C(N)=O)c2N)cc1 (stereo not given) | u | -19% | -3% | -1% | -2% | x
Cc1nn(-c2nc3ccccc3[nH]2)c(N)c1-c1ccccc1 | u | u | 1.6µM* | 1.9µM* | 0.63µM* | 2µM*
Cc1cc(=O)oc2cc(OCC(=O)N3CCN(c4ccccc4)CC3)c(Cl)cc12 | -2% | 0% | -1% | 19µM* | 2% | x
Cc1ccc(-c2nn3c(C)nnc3c3ccccc23)cc1S(=O)(=O)NC(C)c1ccccc1 (stereo not given) | u | 0% | -6% | 2% | -1% | -3%
SMILES | ELG1 repair inh | ELG1 genotoxic | NPC1 prom act | FLuc counter | Rab9 promoter act | SMN2 splice enh
CC1(C)CC(=O)c2cc(-c3nc(-c4ccc(Cl)cc4)cs3)c(=O)n(-c3ccc(F)cc3)c2C1 | x | x | x | -6% | x | 1%
Cc1nn(C)c2c1c(C(F)(F)F)cc(=O)n2CC(=O)NCc1ccccc1Cl | x | x | x | 5% | x | x
O=C(Nc1ccc(O)c(-c2nc3ccccc3o2)c1)c1ccco1 | x | x | x | 0% | x | 8%
CCOC(=O)c1ccc(COC(=O)c2ccc3c(c2)-c2ccccc2C3=O)cc1 | -1% | -1% | -6% | 1% | 0% | -20%
Cc1ccc(NC2Sc3ccccc3NC2=O)cc1 (stereo not given) | u | u | 4µM* | 2.1µM* | 1.4µM* | 11µM*
CCOc1ccc(NCc2nc3ccccc3n2CCOc2ccccc2)cc1 | u | u | u | 12µM* | 25% | -43%
Cc1nc(-c2ccccc2)nc2[nH]ccc(=O)c12 | u | u | 30% | 12µM* | u | u
CC1CCc2c(sc(NC(=O)c3ccc(-c4ccccc4[N+](=O)[O-])o3)c2C#N)C1 (stereo not given) | 5% | -4% | 4% | 11µM* | 14% | -10%
O=C(Nc1ccc2c(c1)C(=O)N(CC1CCCO1)C2=O)c1cccc(Br)c1 (stereo not given) | -22% | -4% | 0% | 11µM* | 11% | -17%
NC(=O)c1sc2nc(-c3cccs3)ccc2c1N | u | u | u | 9.5µM* | u | x
CCN(CC)c1ccc(NS(=O)(=O)c2cc(-c3onc(C)c3C)ccc2OC)c(C)c1 | x | x | x | 1% | x | x
O=C(c1ccc(S(=O)(=O)c2cccc(Cl)c2)c([N+](=O)[O-])c1)N1CCN(c2ccccn2)CC1 | 18µM* | -13% | 1% | 6% | -1% | -85%
Cc1ccc(-n2ncc3c(N4CCC(Cc5ccccc5)CC4)ncnc32)cc1 | x | x | x | -13% | x | x
CC1CCN(S(=O)(=O)c2ccc3c(c2)c(=O)c(C(=O)NC2CCCC2)cn3C)CC1 | -18% | -3% | -2% | -2% | 3% | -14%
Cc1onc(-c2ccccc2)c1C(=O)Nc1sc2c(c1C#N)CCC(C)C2 (stereo not given) | u | -6% | 0% | u | -3% | -14%
CC(=O)c1ccc(-c2ccc(C(=O)Nc3nc(-c4ccccn4)cs3)o2)cc1 | 18µM* | 8% | x | x | x | x
CCN1CCN(CCCNC(=O)CCC(=O)N2CCOc3ccc(Cl)cc32)CC1 | 11% | 4% | 0% | 1% | 2% | x
CN=C1NN=C(c2cc(C)n(-c3c(C)n(C)n(-c4ccccc4)c3=O)c2C)CS1 | 9% | 1% | 0% | -1% | -3% | -2%
Cc1cc(Cl)ccc1OCC(=O)Nc1nc(-c2cccs2)cs1 | 16% | -1% | -3% | 24µM* | -1% | -10%
O=C(Nc1cccc(S(=O)(=O)C(F)F)c1)c1ccc(Cl)c(S(=O)(=O)N2CCOCC2)c1 | 7.3µM* | -10% | -3% | -1% | -9% | -60%

High-throughput results: PubChem, National Center for Advancing Translational Sciences (NCATS)
